Experimental data as given in PubChem BioAssay (EPA / NIEHS).
Values joined by “and” are separate entries in the source; they are usually repeats but may differ in a detail not shown here. Equal values may be shown once. Active and inactive are the calls of the source. Rule for the calls: active = hit-call score of the fitted dose curve at least 0.9, where 1 is the maximum; inactive = score below 0.9.

Experiment: BSK_3C_TissueFactor: BioMAP Diversity Plus: 3C Assay for Tissue Factor Biomarker Activity (AID 2282997)
Conditions: BioMAP 3C HUVEC, tissue factor biomarker readout; actives raise or lower the signal
How it was run: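 In this endothelial system, HUVEC are treated for 24 h and Tissue Factor is assessed by ELISA, normalised to DMSO.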

| Structure (SMILES) | outcome | AC50 |
| --- | --- | --- |
| C=CC(=O)OCC(F)(F)C(F)(F)C(F)(F)C(F)(F)C(F)(F)C(F)(F)C(F)(F)C(F)F | inactive | – |
| C[Si](Cl)(Cl)CCC(F)(F)C(F)(F)C(F)(F)C(F)(F)C(F)(F)C(F)(F)F | inactive | – |
| FC(F)(F)C(F)(F)C(F)(F)CC1CO1 (centres undefined) | inactive | – |
| OCCCC(F)(F)C(F)(F)C(F)(F)C(F)(F)C(F)(F)C(F)(F)C(F)(F)C(F)(F)F | – | 13.1 µM (active) and 26.1 µM (active) |
| CNS(=O)(=O)C(F)(F)C(F)(F)C(F)(F)C(F)(F)C(F)(F)C(F)(F)C(F)(F)C(F)(F)F | inactive | – |
| CCOC(C=C(C)CCC=C(C)C)OCC | – | 30.9 µM (active) |
| O=C(O)CCC(F)(F)C(F)(F)C(F)(F)F | inactive | – |
| O=C(Cl)C(F)(F)C(F)(F)C(F)(F)C(F)(F)C(F)(F)C(F)(F)F | inactive | – |
| OCC(O)CC(F)(F)C(F)(F)C(F)(F)C(F)(F)C(F)(F)C(F)(F)C(F)(F)C(F)(F)F (centres undefined) | inactive | – |
| NC(=O)C(F)(F)C(F)(F)C(F)(F)F | inactive | – |
| CCOC(=O)CC(=O)C(F)(F)C(F)(F)F | inactive | – |
| C=CC(=O)OCC(F)(F)C(F)(F)C(F)(F)COC(=O)C=C | – | 23.3 µM (active) and 14.6 µM (active) |
| CO[Si](C)(CCC(F)(F)C(F)(F)C(F)(F)C(F)(F)C(F)(F)C(F)(F)F)OC | inactive | – |
| O=S(=O)(OCC(F)(F)F)C(F)(F)C(F)(F)C(F)(F)C(F)(F)F | inactive | – |
| O=C(O)C(F)(F)C(F)(F)C(F)(F)OC(F)(F)F | inactive | – |
| Cc1ccc(O)c(-n2nc3ccccc3n2)c1 | inactive | – |
| CCN(CC)c1ccc(N=Nc2ccccc2)cc1 | inactive | – |

Experiment: BSK_3C_uPAR: BioMAP Diversity Plus: 3C Assay for Urokinase-type plasminogen activator receptor (uPAR) Biomarker Activity (AID 2282998)
Conditions: BioMAP 3C HUVEC, uPAR biomarker ELISA; actives raise or lower the signal
How it was run: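 Readout: ELISA for surface uPAR. System: human umbilical vein endothelial primary cells, 24 h after chemical exposure. Analysis: bidirectional fit, DMSO baseline.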

| Structure (SMILES) | outcome | AC50 |
| --- | --- | --- |
| C=CC(=O)OCC(F)(F)C(F)(F)C(F)(F)C(F)(F)C(F)(F)C(F)(F)C(F)(F)C(F)F | inactive | – |
| OCCCC(F)(F)C(F)(F)C(F)(F)C(F)(F)C(F)(F)C(F)(F)C(F)(F)C(F)(F)F | – | 19.6 µM (active) and 42.2 µM (active) |
| CNS(=O)(=O)C(F)(F)C(F)(F)C(F)(F)C(F)(F)C(F)(F)C(F)(F)C(F)(F)C(F)(F)F | inactive | – |
| CCOC(=O)CC(=O)C(F)(F)C(F)(F)F | inactive | – |
| Cc1ccc(O)c(-n2nc3ccccc3n2)c1 | inactive | – |

Experiment: BSK_3C_VCAM1: BioMAP Diversity Plus: 3C Assay for Vascular cell adhesion molecule 1 (VCAM1) Biomarker Activity (AID 2282999)
Conditions: BioMAP 3C HUVEC, VCAM1 ELISA, cytokine-stimulated; actives raise or lower the signal
How it was run: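 Activity fitted in both directions relative to DMSO, with ELISA measurement of the surface marker on primary HUVEC (3C) at 24 h post-treatment; parallel SRB staining (0.1% SRB, TCA-fixed, 560 nm) flagged overt cytotoxicity.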

| Structure (SMILES) | outcome | AC50 |
| --- | --- | --- |
| C=CC(=O)OCC(F)(F)C(F)(F)C(F)(F)C(F)(F)C(F)(F)C(F)(F)C(F)(F)C(F)F | inactive | – |
| C[Si](Cl)(Cl)CCC(F)(F)C(F)(F)C(F)(F)C(F)(F)C(F)(F)C(F)(F)F | inactive | – |
| FC(F)(F)C(F)(F)C(F)(F)CC1CO1 (centres undefined) | inactive | – |
| OCCCC(F)(F)C(F)(F)C(F)(F)C(F)(F)C(F)(F)C(F)(F)C(F)(F)C(F)(F)F | – | 39.9 µM (active) and 46 µM (active) |
| CNS(=O)(=O)C(F)(F)C(F)(F)C(F)(F)C(F)(F)C(F)(F)C(F)(F)C(F)(F)C(F)(F)F | inactive | – |
| CCOC(C=C(C)CCC=C(C)C)OCC | – | 34 µM (active) |
| O=C(O)CCC(F)(F)C(F)(F)C(F)(F)F | inactive | – |
| O=C(Cl)C(F)(F)C(F)(F)C(F)(F)C(F)(F)C(F)(F)C(F)(F)F | inactive | – |
| OCC(O)CC(F)(F)C(F)(F)C(F)(F)C(F)(F)C(F)(F)C(F)(F)C(F)(F)C(F)(F)F (centres undefined) | inactive | – |
| NC(=O)C(F)(F)C(F)(F)C(F)(F)F | inactive | – |
| CCOC(=O)CC(=O)C(F)(F)C(F)(F)F | inactive | – |
| C=CC(=O)OCC(F)(F)C(F)(F)C(F)(F)COC(=O)C=C | – | 15.6 µM (active) and 20.5 µM (active) |
| CO[Si](C)(CCC(F)(F)C(F)(F)C(F)(F)C(F)(F)C(F)(F)C(F)(F)F)OC | inactive | – |
| O=S(=O)(OCC(F)(F)F)C(F)(F)C(F)(F)C(F)(F)C(F)(F)F | inactive | – |
| O=C(O)C(F)(F)C(F)(F)C(F)(F)OC(F)(F)F | inactive | – |
| Cc1ccc(O)c(-n2nc3ccccc3n2)c1 | inactive | – |
| CCN(CC)c1ccc(N=Nc2ccccc2)cc1 | – | 20 µM (active) |
